According to PubChem BioAssay AID488784 (Sanford-Burnham Center for Chemical Genomics, 2010):
The whole screen tested about 1,000 compounds, of which about 700 (70%) were called active. Rule as the data show it: active = inhibition above about 50%; inactive = the rest. The set was probably picked from earlier hits. A selection follows.

Assay: CASP1-PYCARD signaling inhibition in yeast, confirmatory test, counterassay for NLRP3 inhibitor program, one-dose (AID 488784)
Settings: yeast expressing Caspase-1-ASC, luminescence counter screen; at 10 µM; active compounds read high

Compound | inhibition
CCCCCCCCCCCCn1ccc(=N)cc1 | 59% (active)
Cc1ccc(-c2nc3ccccc3c(=O)n2-c2ccc(Br)cn2)cc1 | 44% (inactive)
O=C1/C(=C\c2ccc3c(c2)OCO3)N2CCC1CC2 | 60.4% (active)
Cc1cc2ccccn2c1C(C[N+](=O)[O-])c1c(F)cccc1Cl (centres undefined) | 12.2% (inactive)
